From publication PMC7862700, “An all-to-all approach to the identification of sequence-specific readers for epigenetic DNA modifications on cytosine”

Legend:
Assay in all cases: DAPPL (digital affinity profiling via proximity ligation, sequencing); 10 mM Tris-HCl pH 7.5, 50 mM NaCl, 1 mM DTT, 4% glycerol, room temperature, 30 min; GST-TFs on glutathione beads, 16-mer random dsDNA library, 0.1% formaldehyde crosslink after washing; high values mean tight binding
Conditions in all cases: protein: recombinant; tags: N-terminal GST; dsDNA, one strand shown
FLI1 = molecular target: T1, FLI1 (Homo sapiens, UniProt Q01543 1-452)
T1 sequence: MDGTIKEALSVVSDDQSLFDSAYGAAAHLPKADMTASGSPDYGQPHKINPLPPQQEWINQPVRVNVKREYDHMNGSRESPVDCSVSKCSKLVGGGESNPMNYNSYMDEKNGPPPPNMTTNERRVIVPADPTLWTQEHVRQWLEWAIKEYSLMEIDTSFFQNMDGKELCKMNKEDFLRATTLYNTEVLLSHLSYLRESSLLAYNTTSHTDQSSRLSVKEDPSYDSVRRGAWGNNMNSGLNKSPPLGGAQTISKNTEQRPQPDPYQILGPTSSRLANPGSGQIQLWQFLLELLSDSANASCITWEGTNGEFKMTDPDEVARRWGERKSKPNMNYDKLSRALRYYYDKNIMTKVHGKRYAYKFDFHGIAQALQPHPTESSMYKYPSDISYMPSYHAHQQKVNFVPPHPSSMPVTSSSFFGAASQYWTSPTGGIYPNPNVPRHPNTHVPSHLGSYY
How it was run: (§1)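 Human transcription factors fused to GST were expressed in yeast, captured on glutathione beads, given DNA barcodes and pooled with a GST-only negative control. Pools were incubated with 200 nmole of a 16-mer random double-stranded DNA library in Tris/NaCl/DTT/glycerol buffer at room temperature for 30 min. They were then washed, crosslinked with 0.1% formaldehyde, proximity-ligated (BsaI/T4 ligase, 1 h, 37 °C), PCR-amplified and sequenced on an Illumina NextSeq500. Binding signal is each 6-mer's read frequency for a factor divided by its frequency for the GST control.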

ELK1 = molecular target: T2, ELK1 (Homo sapiens, UniProt P19419 1-428)
T2 sequence: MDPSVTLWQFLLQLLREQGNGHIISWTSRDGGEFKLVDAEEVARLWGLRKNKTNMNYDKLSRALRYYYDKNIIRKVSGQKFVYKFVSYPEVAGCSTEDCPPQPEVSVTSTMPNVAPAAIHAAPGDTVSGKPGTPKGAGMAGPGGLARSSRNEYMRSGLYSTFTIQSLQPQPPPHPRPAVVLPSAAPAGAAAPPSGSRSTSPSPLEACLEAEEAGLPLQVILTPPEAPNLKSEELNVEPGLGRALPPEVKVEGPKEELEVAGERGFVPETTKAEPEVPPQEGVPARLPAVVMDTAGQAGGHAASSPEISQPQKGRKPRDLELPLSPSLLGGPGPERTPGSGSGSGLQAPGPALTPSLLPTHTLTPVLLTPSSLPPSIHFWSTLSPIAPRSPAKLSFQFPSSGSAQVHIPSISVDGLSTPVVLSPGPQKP
How it was run: as §1

GABPA = molecular target: T3, GABPA (Homo sapiens, UniProt Q06546 1-454)
T3 sequence: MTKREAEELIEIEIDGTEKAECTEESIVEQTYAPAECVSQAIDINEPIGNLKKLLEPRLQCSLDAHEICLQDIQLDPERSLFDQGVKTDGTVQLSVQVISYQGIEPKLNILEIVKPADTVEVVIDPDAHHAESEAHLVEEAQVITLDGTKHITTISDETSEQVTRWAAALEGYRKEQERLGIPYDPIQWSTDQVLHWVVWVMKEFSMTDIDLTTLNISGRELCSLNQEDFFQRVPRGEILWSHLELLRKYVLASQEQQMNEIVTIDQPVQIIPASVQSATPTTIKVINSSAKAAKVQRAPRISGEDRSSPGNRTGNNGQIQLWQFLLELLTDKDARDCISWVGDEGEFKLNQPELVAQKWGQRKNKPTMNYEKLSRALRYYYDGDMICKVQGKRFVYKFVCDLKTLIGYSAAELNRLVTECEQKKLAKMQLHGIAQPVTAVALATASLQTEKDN
How it was run: as §1

ERG = molecular target: T4, ERG (Homo sapiens, UniProt P11308 1-479)
T4 sequence: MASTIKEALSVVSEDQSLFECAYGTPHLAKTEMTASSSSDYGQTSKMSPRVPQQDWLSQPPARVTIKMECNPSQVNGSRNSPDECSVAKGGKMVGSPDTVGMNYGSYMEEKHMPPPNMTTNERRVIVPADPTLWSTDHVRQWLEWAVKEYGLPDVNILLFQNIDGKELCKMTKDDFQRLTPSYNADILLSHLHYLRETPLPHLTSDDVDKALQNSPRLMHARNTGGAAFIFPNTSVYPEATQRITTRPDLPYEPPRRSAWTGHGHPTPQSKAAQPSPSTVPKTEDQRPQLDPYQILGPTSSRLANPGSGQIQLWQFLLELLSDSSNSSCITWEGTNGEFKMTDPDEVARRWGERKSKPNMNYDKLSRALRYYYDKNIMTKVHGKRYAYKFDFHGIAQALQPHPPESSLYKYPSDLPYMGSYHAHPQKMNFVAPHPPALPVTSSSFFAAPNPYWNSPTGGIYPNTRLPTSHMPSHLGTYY
How it was run: as §1

ELF1 = ELF1 (Homo sapiens, UniProt P32519 1-619)
Sequence of ELF1 (P32519 whole entry): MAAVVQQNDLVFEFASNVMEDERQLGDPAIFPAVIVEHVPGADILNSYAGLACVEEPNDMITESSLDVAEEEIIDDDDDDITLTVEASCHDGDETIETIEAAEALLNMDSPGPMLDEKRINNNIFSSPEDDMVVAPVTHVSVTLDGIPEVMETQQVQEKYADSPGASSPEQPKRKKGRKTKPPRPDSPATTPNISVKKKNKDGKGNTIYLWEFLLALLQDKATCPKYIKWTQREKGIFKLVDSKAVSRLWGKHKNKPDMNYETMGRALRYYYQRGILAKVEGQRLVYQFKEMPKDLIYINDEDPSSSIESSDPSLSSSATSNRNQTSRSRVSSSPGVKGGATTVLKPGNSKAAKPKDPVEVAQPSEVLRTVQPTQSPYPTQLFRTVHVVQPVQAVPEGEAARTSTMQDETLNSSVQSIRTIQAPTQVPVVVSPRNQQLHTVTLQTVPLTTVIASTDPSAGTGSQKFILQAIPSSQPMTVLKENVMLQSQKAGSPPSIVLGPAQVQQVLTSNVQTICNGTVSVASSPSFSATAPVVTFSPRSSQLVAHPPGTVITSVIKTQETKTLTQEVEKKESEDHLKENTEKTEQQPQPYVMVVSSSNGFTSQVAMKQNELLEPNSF
How it was run: as §1

EHF = molecular target: T5, EHF (Homo sapiens, UniProt Q9NZC4 1-300)
T5 sequence: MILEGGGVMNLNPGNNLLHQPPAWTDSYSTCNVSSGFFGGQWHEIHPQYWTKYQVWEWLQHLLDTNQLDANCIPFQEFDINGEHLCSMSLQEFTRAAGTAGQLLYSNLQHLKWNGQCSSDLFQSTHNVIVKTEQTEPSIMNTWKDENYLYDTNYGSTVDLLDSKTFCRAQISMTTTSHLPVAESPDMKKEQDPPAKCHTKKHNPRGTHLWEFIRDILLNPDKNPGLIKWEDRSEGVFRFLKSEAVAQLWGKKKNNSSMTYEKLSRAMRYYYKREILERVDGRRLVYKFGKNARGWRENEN
How it was run: as §1

SPI1 = SPI1 (Homo sapiens, UniProt P17947 1-270)
How it was run: as §1

SPIB = SPIB (Homo sapiens, UniProt Q01892 1-262)
Sequence of SPIB (Q01892 whole entry): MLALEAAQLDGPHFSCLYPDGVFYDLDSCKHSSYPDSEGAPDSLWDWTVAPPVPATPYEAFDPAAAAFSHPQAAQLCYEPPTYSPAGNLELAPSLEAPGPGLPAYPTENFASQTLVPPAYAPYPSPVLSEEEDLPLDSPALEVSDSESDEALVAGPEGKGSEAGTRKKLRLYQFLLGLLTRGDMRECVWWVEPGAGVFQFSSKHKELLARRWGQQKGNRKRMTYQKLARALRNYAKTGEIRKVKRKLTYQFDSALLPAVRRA
How it was run: as §1

ELK3 = molecular target: T6, ELK3 (Homo sapiens, UniProt P41970 1-407)
T6 sequence: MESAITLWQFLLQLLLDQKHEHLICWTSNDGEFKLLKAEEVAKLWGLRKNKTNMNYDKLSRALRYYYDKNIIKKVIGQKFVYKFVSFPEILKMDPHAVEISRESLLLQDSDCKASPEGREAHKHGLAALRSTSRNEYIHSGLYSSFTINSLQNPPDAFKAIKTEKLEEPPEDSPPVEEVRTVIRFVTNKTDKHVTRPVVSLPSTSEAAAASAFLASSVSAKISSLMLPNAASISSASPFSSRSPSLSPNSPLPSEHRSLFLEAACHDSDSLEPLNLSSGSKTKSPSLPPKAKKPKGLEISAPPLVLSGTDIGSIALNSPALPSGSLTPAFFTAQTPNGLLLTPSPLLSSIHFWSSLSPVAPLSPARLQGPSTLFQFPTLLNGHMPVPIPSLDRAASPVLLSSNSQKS
How it was run: as §1

FEV = molecular target: T7, FEV (Homo sapiens, UniProt Q99581 1-238)
T7 sequence: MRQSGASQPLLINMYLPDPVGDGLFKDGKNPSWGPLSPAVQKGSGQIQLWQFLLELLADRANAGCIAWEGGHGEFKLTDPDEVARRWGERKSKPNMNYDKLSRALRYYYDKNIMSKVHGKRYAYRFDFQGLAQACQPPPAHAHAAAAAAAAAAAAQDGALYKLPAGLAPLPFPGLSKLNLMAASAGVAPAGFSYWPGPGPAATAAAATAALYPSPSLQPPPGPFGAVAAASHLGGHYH
How it was run: as §1

ETV5 = ETV5 (Homo sapiens, UniProt P41161 1-510)
Sequence of ETV5 (P41161 whole entry): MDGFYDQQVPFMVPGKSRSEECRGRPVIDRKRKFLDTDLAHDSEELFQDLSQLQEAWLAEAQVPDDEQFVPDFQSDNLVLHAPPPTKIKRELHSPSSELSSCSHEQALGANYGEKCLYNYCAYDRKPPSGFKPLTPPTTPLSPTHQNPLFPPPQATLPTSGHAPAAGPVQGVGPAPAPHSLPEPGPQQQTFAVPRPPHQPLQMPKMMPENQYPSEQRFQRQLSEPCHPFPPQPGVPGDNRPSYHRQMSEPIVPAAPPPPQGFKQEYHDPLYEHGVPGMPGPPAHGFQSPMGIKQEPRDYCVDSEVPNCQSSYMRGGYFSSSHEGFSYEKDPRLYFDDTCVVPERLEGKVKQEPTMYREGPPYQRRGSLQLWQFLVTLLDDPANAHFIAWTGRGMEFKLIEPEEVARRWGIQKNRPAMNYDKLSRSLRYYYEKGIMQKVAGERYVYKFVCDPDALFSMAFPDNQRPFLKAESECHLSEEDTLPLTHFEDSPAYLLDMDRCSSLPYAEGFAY
How it was run: as §1

SPIC = molecular target: T8, SPIC (Homo sapiens, UniProt Q8N5J4 1-248)
T8 sequence: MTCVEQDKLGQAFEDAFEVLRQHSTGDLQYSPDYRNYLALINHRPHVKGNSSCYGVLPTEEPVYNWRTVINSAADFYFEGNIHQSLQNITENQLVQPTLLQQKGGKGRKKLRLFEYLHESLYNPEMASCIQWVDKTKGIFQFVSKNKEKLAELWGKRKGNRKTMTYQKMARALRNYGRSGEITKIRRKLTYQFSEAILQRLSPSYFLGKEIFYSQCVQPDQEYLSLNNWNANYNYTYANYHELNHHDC
How it was run: as §1

ELF4 = ELF4 (Homo sapiens, UniProt Q99607 1-663)
Sequence of ELF4 (Q99607 whole entry): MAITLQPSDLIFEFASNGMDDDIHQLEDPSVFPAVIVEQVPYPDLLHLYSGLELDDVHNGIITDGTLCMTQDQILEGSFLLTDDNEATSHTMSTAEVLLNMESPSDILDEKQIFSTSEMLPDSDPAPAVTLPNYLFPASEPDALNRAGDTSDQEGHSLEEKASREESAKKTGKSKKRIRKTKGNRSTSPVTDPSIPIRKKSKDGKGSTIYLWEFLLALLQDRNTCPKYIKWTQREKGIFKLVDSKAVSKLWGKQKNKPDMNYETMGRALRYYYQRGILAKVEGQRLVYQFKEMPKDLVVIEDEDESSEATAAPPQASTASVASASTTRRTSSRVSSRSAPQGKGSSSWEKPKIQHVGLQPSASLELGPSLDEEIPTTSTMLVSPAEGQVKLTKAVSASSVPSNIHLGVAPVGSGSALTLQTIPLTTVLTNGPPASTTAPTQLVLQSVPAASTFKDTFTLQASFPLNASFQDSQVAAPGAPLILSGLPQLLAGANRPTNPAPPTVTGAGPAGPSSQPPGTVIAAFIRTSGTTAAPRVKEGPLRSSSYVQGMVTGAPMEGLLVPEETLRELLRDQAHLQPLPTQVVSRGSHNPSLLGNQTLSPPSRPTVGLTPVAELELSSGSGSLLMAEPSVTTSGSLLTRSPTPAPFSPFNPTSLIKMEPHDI
How it was run: as §1

ELK4 = molecular target: T9, ELK4 (Homo sapiens, UniProt P28324-2 1-405)
T9 sequence: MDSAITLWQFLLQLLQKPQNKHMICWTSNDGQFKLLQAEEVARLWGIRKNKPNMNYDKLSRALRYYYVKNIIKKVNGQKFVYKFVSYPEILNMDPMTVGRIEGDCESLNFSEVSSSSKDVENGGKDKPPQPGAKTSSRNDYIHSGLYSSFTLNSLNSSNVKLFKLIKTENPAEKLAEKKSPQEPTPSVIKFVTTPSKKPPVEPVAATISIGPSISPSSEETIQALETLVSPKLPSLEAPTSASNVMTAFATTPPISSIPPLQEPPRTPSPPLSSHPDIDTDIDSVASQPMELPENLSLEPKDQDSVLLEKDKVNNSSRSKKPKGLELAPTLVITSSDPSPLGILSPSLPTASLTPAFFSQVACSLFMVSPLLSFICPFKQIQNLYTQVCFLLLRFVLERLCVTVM
How it was run: as §1

ETV2 = molecular target: T10, ETV2 (Homo sapiens, UniProt O00321 1-342)
T10 sequence: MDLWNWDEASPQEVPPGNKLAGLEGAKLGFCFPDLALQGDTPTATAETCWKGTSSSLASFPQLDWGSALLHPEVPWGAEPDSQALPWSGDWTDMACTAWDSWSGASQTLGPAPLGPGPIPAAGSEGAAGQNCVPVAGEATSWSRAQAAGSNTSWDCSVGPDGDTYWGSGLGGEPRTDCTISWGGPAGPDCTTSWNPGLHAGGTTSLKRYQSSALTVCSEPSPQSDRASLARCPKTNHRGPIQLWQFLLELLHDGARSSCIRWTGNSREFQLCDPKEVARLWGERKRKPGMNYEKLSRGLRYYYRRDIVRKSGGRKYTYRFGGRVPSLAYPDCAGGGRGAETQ
How it was run: as §1

ELF3 = molecular target: T11, ELF3 (Homo sapiens, UniProt P78545 1-371)
T11 sequence: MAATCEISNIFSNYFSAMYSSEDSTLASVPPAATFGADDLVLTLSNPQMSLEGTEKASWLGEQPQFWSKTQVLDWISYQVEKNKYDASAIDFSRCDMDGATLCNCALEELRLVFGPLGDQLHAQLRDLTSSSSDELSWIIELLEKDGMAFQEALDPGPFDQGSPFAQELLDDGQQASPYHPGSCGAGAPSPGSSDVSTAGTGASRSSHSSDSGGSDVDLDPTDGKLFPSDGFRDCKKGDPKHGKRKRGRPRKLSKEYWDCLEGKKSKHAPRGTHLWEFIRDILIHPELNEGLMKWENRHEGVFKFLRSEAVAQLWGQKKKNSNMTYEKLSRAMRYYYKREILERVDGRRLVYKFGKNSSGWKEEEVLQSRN
How it was run: as §1

ETV1 = ETV1 (Homo sapiens, UniProt P50549 1-477)
Sequence of ETV1 (P50549 whole entry): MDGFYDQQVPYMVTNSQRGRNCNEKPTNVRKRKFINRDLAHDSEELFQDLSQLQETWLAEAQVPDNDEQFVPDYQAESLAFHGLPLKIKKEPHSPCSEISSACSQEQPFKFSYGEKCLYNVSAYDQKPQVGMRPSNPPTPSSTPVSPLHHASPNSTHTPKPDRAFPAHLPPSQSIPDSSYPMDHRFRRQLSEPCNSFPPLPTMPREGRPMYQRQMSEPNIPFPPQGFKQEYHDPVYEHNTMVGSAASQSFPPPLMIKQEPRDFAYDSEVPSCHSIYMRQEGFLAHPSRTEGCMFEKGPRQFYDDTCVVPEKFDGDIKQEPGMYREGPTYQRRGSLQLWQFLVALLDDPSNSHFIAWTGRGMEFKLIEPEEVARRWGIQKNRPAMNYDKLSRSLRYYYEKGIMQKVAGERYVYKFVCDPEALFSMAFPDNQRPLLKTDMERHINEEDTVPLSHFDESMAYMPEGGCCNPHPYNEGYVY
How it was run: as §1

| Sequence | binding signal (FLI1) | binding signal (ELK1) | binding signal (GABPA) | binding signal (ERG) | binding signal (ELF1) | binding signal (EHF) | binding signal (SPI1) | binding signal (SPIB) | binding signal (ELK3) | binding signal (FEV) | binding signal (ETV5) | binding signal (SPIC) | binding signal (ELF4) | binding signal (ELK4) | binding signal (ETV2) | binding signal (ELF3) | binding signal (ETV1) |
| --- | --- | --- | --- | --- | --- | --- | --- | --- | --- | --- | --- | --- | --- | --- | --- | --- | --- |
| CCGGCC | 1.27 fold enrichment (6-mer frequency, TF over GST control) | 1.27 fold enrichment (6-mer frequency, TF over GST control) | 1.13 fold enrichment (6-mer frequency, TF over GST control) | 1.18 fold enrichment (6-mer frequency, TF over GST control) | 1.16 fold enrichment (6-mer frequency, TF over GST control) | 1.1 fold enrichment (6-mer frequency, TF over GST control) | 1.04 fold enrichment (6-mer frequency, TF over GST control) | 1.18 fold enrichment (6-mer frequency, TF over GST control) | 1.33 fold enrichment (6-mer frequency, TF over GST control) | 1.54 fold enrichment (6-mer frequency, TF over GST control) | 1.17 fold enrichment (6-mer frequency, TF over GST control) | 1.32 fold enrichment (6-mer frequency, TF over GST control) | 1.08 fold enrichment (6-mer frequency, TF over GST control) | 1.27 fold enrichment (6-mer frequency, TF over GST control) | 1.22 fold enrichment (6-mer frequency, TF over GST control) | 1.14 fold enrichment (6-mer frequency, TF over GST control) | 1.27 fold enrichment (6-mer frequency, TF over GST control) |
| AACCGG | 1.43 fold enrichment (6-mer frequency, TF over GST control) | 1.58 fold enrichment (6-mer frequency, TF over GST control) | 1.33 fold enrichment (6-mer frequency, TF over GST control) | 1.73 fold enrichment (6-mer frequency, TF over GST control) | 1.46 fold enrichment (6-mer frequency, TF over GST control) | 1.5 fold enrichment (6-mer frequency, TF over GST control) | 1.7 fold enrichment (6-mer frequency, TF over GST control) | 1.64 fold enrichment (6-mer frequency, TF over GST control) | 1.54 fold enrichment (6-mer frequency, TF over GST control) | 2.35 fold enrichment (6-mer frequency, TF over GST control) | 1.53 fold enrichment (6-mer frequency, TF over GST control) | 1.4 fold enrichment (6-mer frequency, TF over GST control) | 1.31 fold enrichment (6-mer frequency, TF over GST control) | 1.26 fold enrichment (6-mer frequency, TF over GST control) | 1.45 fold enrichment (6-mer frequency, TF over GST control) | 1.36 fold enrichment (6-mer frequency, TF over GST control) | 1.69 fold enrichment (6-mer frequency, TF over GST control) |
